Measurements taken from PubChem BioAssay (NCATS).
Activity calls are given as the source filed them. Entries that show only a call come without a potency. The call rests on the fitted dose curve; in most records, active means well fitted curve in the direction sought with a large enough effect; inconclusive means small, poorly fitted or top-dose-only effect, or another doubt; inactive means no such curve, though single readings can be large or run the other way.
Potency means the concentration at half of the fitted maximal effect.

Assay: Cellular Toxicity (caspase-3) MRC-5 (AID 659)
Details: MRC-5 cells, luminescence; Potency: caspase-3 activation; series mostly up to 91.7 µM
From the text: NIH Chemical Genomics Center [NCGC]
NIH Molecular Libraries Screening Centers Network [MLSCN]
National Institutes of Environmental Health Sciences [NIEHS]
National Toxicology Program [NTP]
We have developed a 1536-well cell-based assay for quantitative high throughput screening (qHTS) against a number of cell lines to determine in vitro caspase 3/7 activity of small molecules. This particular assay uses the MRC-5 cell line which is derived from human normal lung fibroblasts.
NCGC Assay Protocol Summary:
The Caspase-Glo 3/7 assay (Promega) is a homogeneous method to measure caspase-3 and caspase-7 activities in cultured cells. The quantitation of caspase 3/7 activity is based on the cleavage of a peptide-aminoluciferin substrate. After caspase cleaves the substrate the free aminoluciferin is liberated and serves as the substrate of luciferase, which generates the light. The luminescent signal is proportional to amount of caspase 3/7 activity present.
Using the Caspase-Glo 3/7 assay, the amount of caspase 3/7 activity was measured in the MRC-5 line with complete culture medium following compound treatment for 16 hours. The assay was performed in opaque white 1536-well plates. In the screen, tamoxifen and staurosporine were used as positive controls. Library compounds were measured for their ability to cause the activation of caspase 3/7 in the cell line, as reflected by an increase in luminescence signal, in a concentration-dependent manner. Data were normalized to the controls for basal activity (DMSO only) and 100% stimulation (10 uM staurosporine). AC50 values were determined from concentration-response data modeled with the standard Hill equation.
qHTS protocol for caspase 3/7 assay in MRC-5 cells
[Step] [Parameter] [Value] [Description]
1. Reagent; 5 uL; 1500 MRC-5 cells/well
2. Time; 5 hr; 37 °C incubation
4. Controls; 23 nL; Tamoxifen 0.23 uM to 100 uM & staurosporine 1.4 pM to 100 uM
5. Time; 16 hr; 37 °C incubation
6. Reagent; 5 uL; Caspase-Glo 3/7 reagent
7. Time; 1 hr; Room Temperature
8. Detection; Luminescence; Viewlux plate reader
Keywords: caspase 3/7, apoptosis, MRC-5 cell line, luminescence, NTPHTS, NTPHTS_NCGC, NIEHS, EPA, DSSTox, MLSMR, MLSCN, NIH Roadmap, qHTS, NCGC
In the case of `COc1ccc(CN(CCN(C)C)c2ccccn2)cc1`, the Potency is reported as “inactive”. In the case of `O=c1[nH]c(=O)n([C@H]2C[C@H](O)[C@@H](CO)O2)cc1Br`, the Potency is reported as “inactive”. In the case of `COC(=O)[C@H]1[C@H]2C[C@@H]3c4[nH]c5cc(OC)ccc5c4CCN3C[C@H]2C[C@@H](OC(=O)c2cc(OC)c(OC)c(OC)c2)[C@@H]1OC`, the Potency is reported as 31.6 µM (active). For `COc1cc(Cc2cnc(N)nc2N)cc(OC)c1OC`, the Potency was “inactive”. With `Nc1ncn([C@@H]2O[C@H](CO)[C@@H](O)[C@H]2O)c(=O)n1` the Potency was “inactive”. In the case of `NC(=O)N1c2ccccc2C=Cc2ccccc21`, the Potency is reported as “inactive”. In the case of `CCCCOCCOCCOCc1cc2c(cc1CCC)OCO2`, the Potency is reported as “inactive”. With `CCCCNC(=O)NS(=O)(=O)c1ccc(C)cc1` the Potency was “inactive”. For `NC(=Nc1ccccc1)Nc1ccccc1`, the Potency was “inactive”. For `CN=C(NC#N)NCCSCc1nc[nH]c1C`, the Potency was “inactive”.
